This passage reports composite z-score and z-score results from PubChem BioAssay.

Activity calls are given as the source filed them. Unless noted, no rule for the calls is given here.

The nature of assay [1]: anti-His antibody binders, primary screen, artefact control for SMM control protein annotation, biochemical, small-molecule microarray, 635 nm fluorescence (AID 1128).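 Also: score merges feature fluorescence with signal-to-noise for each printed compound spot.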 The note with it: anti-His Alexa647 antibody binding, higher = more signal.
For assay [2], the system named is Human papillomavirus type 1a E7 protein (residues 1-88). Nature of the assay: HPV1a E7 small-molecule binders, primary screen, biochemical, small-molecule microarray, residues 1-88, 635 nm (AID 1129). The note with it: small-molecule microarray binding, fluorescence 635 nm; higher = more signal.
For assay [3], the target named is Focal adhesion kinase 1 (Homo sapiens) (UniProt Q05397). Nature of the assay: small-molecule microarray binders of FAK, primary screen, biochemical, 635/667 nm fluorescence, BSA, DTT (AID 1130).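 Also: composite of spot emission at 667 nm and signal to noise over triplicate slides.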 To be noted: PTK2 binding, 635 nm fluorescence, higher = more signal.
Sequence of Focal adhesion kinase 1 (Homo sapiens) (Q05397 whole entry, looked up): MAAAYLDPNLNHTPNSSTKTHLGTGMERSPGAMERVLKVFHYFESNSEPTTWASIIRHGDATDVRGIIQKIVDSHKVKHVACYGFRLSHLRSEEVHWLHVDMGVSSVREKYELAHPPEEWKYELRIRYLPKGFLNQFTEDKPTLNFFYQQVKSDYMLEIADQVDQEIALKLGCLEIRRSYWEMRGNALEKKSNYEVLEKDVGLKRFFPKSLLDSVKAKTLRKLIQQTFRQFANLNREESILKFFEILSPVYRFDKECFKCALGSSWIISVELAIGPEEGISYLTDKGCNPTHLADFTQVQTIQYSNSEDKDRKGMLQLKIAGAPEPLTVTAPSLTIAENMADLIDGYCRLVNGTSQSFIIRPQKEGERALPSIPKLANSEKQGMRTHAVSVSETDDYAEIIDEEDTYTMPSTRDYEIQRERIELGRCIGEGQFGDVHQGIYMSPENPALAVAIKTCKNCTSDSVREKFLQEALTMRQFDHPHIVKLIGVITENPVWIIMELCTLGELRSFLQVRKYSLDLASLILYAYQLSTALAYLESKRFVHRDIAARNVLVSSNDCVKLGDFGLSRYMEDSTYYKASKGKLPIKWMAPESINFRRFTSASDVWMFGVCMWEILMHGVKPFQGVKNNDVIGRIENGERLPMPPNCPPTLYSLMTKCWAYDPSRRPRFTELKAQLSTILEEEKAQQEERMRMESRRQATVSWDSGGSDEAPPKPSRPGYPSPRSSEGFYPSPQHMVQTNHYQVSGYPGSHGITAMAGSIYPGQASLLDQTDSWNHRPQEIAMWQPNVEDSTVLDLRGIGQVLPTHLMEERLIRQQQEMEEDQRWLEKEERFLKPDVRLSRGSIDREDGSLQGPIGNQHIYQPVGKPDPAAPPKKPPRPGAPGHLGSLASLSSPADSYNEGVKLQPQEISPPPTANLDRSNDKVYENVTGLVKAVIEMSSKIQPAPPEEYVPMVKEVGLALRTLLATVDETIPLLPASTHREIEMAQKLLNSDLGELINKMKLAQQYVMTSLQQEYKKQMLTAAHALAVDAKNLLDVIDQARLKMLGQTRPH
Assay [4] has as its system Fibrinogen (Alexa647-labelled). The experiment in a line: fibrinogen binders on compound microarrays, profiling panel, artefact control for SMM control-protein annotation, biochemical, small-molecule microarray, 635/667 nm fluorescence (AID 1131).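 Also: z-score merges 667 nm fluorescence with per-spot signal-to-noise over triplicate slides.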 To be noted: fibrinogen-A647 binding fluorescence, higher = more signal.
Assay [5] deals with Follistatin (Homo sapiens) (UniProt P19883). The experiment in a line: follistatin binders on small-molecule microarrays, primary screen, biochemical, small-molecule microarray, 635/667 nm fluorescence (AID 1132). To be noted: FST binding, 635 nm fluorescence, higher = more signal.
Sequence of Follistatin (Homo sapiens) (P19883 whole entry, looked up): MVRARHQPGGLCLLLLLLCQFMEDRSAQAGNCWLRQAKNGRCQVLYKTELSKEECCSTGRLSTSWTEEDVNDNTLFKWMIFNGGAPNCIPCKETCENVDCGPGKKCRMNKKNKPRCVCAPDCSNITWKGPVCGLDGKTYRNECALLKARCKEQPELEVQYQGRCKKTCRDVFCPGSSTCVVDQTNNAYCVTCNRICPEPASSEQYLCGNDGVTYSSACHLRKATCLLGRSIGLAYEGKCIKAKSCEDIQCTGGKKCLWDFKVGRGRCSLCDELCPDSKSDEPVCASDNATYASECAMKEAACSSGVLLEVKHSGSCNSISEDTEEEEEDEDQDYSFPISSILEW
Assay [6] has as its target Fibroblast growth factor 2 (Homo sapiens) (UniProt P09038). Nature of the assay: FGF2 binders on small-molecule microarrays, primary screen, biochemical, small-molecule microarray, 635/667 nm fluorescence (AID 1133). To be noted: small-molecule microarray binding, FGF2, fluorescence 635/667; higher = more signal.
Assay [7] is described as follows: mitochondrial membrane potential change in A549 cells, profiling panel, cell-based, JC-1 fluorescence, basal, 24 h, 100 nL (AID 1138).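 Also: A549 lung adenocarcinoma cells under basal conditions with no added stimulus; test concentration not given here.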 The note with it: higher = more signal.
Assay [8] deals with Lefty1. The experiment in a line: Lefty1 binders on small-molecule microarrays, primary screen, biochemical, small-molecule microarray, 635/667 nm fluorescence (AID 1139). To be noted: small-molecule microarray binding, fluorescence 635/667; higher = more signal.
Assay [9] concerns wheat germ agglutinin (Triticum aestivum), Alexa647-labelled. Nature of the assay: wheat germ agglutinin binders on compound microarrays, profiling panel, artefact control for SMM control-protein annotation, biochemical, small-molecule microarray, 635/667 nm fluorescence (AID 1140).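 Also: score merges 667 nm feature emission with signal to noise over triplicate slides.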 The note with it: WGA-A647 binding, 635 nm fluorescence, higher = more signal.
For assay [10], the target named is Luciferin 4-monooxygenase (Photinus pyralis) (UniProt P08659). Nature of the assay: firefly luciferase enzyme inhibitors, primary screen, biochemical, luminescence, purified enzyme, 2006 set (AID 1141).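 Also: cell-free assay with purified firefly luciferase at 100 ng per well in PBS; test concentration not given here.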 To be noted: SteadyGlo luminescence, 30 min, higher = more signal, called active from +8 up or from −8 down.
Sequence of Luciferin 4-monooxygenase (Photinus pyralis) (P08659 whole entry, looked up): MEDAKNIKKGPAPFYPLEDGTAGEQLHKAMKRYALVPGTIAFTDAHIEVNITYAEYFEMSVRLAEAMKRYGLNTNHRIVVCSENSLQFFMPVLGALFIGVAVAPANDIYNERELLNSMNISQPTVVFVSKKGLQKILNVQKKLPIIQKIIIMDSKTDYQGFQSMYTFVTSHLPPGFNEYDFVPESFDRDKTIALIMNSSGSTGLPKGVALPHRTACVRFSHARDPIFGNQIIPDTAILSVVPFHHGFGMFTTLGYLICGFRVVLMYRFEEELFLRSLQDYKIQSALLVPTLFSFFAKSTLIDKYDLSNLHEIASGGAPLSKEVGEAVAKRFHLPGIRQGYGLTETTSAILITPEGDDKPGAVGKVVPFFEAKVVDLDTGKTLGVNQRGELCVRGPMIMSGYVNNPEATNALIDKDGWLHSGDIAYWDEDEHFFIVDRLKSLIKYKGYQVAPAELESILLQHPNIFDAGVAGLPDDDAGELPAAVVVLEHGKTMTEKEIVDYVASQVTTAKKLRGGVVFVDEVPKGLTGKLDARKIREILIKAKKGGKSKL
Assay [11] relates to Wnt5a (protein binding on small-molecule microarray). The experiment in a line: Wnt5a binders on small-molecule microarray, primary screen, biophysical, 635/667 nm fluorescence (AID 1142).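 Also: fluorescence read at 667 nm with signal to noise per printed feature.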 To be noted: 635 nm fluorescence, higher = more signal.
A short description of assay [12]: cell viability in Huh7 cells, primary screen, cytotoxicity control for HCV replication inhibitor project, CellTiter-Glo luminescence, basal, 48 h (AID 1143).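 Also: Huh7 hepatoma cells carrying a hepatitis C replication reporter with no stimulus; test concentration not given here.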 To be noted: Huh7 HCV replicon, higher = more signal, called active from +8 up or from −8 down. (In general: In ATP-based viability assays light output follows the ATP content of the culture.)
Assay [13] in a line: P. aeruginosa biofilm formation inhibitors, primary screen, PAO1 strain, BacTiter-Glo luminescence, LB-PBS (AID 1144). The note with it: 12 h, higher = more signal.
Assay [14] in a line: CREB reporter modulators without forskolin, primary screen, cell-based, PC12, CRE-LacZ reporter, unstimulated (AID 1145). The note with it: no forskolin, luminescence, 4.5 h, higher = more signal, called active from +8 up or from −8 down.
Assay [15] is described as follows: CREB reporter modulators under forskolin, primary screen, cell-based, PC12, CRE-LacZ reporter, forskolin-stimulated (AID 1146).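 Also: PC12 cells with 6xCRE LacZ reporter stimulated by forskolin 10 µM; beta-galactosidase reporter signal reflecting CREB driven transcription.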 To be noted: luminescence, 4.5 h, higher = more signal, called active from +8 up or from −8 down.
Assay [16] deals with Streptavidin (Streptomyces avidinii) (UniProt P22629). The experiment in a line: streptavidin binders on small-molecule microarray, primary screen, artefact control for SMM compound annotation, biophysical, 635/667 nm fluorescence (AID 1147).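 Also: signal reflects streptavidin binding to arrayed compounds as a control protein.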 The note with it: streptavidin binding, higher = more signal.
Sequence of Streptavidin (Streptomyces avidinii) (P22629 whole entry, looked up): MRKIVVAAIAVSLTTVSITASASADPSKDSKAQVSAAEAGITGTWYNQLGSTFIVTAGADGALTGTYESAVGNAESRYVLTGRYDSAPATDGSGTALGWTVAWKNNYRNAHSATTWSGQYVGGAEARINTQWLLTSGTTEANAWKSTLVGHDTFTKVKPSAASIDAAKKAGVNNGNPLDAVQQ
A short description of assay [17]: small-molecule binders of probe aInhba, primary screen, biochemical, small-molecule microarray, 635/667 nm fluorescence (AID 1148).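 Also: score merges 667nm spot fluorescence with signal-to-noise for antibody binding to printed compounds.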 To be noted: higher = more signal.
Assay [18] has as its target Torsin-1A (Homo sapiens) (UniProt O14656). The experiment in a line: torsin A binders from cell lysate, primary screen, small-molecule microarray, wild-type, 635/667 nm (AID 1149). The note with it: COS7 hTOR1A-WT lysate, 635 nm fluorescence, higher = more signal.
The target is the same in assay [19]. Nature of the assay: small-molecule binders of mutant TOR1A in lysate, primary screen, cell lysate, small-molecule microarray, COS7 lysate, 635/667 nm fluorescence (AID 1150).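 Also: score pools 667 nm emission and signal to noise measuring lysate protein binding.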 To be noted: COS7 hTOR1A mutant lysate, 635 nm fluorescence, higher = more signal.
The subject of assay [20] is Sonic hedgehog protein (Shh). Nature of the assay: small-molecule binders of Shh protein, primary screen, biochemical, small-molecule microarray, 635/667 nm fluorescence (AID 1151).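 Also: Shh protein binding to compounds spotted on small-molecule microarray slides; score combines spot fluorescence intensity with signal-to-noise across triplicate slides.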 To be noted: small-molecule microarray binding, 635 nm fluorescence; higher = more signal.

Sequence of Fibroblast growth factor 2 (Homo sapiens) (P09038 whole entry, looked up): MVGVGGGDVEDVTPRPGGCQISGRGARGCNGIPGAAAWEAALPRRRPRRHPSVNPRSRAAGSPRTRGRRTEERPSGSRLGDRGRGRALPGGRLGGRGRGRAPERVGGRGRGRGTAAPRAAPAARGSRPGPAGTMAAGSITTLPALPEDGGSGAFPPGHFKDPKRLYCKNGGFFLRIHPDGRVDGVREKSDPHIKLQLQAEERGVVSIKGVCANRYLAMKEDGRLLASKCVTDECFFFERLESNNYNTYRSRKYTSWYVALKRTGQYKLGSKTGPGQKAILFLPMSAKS
Sequence of Torsin-1A (Homo sapiens) (O14656 whole entry, looked up): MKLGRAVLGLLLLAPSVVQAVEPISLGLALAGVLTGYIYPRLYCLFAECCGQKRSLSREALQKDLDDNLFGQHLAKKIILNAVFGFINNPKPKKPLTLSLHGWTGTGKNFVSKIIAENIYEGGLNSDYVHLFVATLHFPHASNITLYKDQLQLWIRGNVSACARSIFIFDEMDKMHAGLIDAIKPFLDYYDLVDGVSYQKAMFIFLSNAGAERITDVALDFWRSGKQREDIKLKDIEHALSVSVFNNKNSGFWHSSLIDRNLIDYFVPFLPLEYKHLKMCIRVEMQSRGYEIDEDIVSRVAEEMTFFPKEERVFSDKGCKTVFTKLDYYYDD

As for `CO[C@@H]1C=CCC(=O)N[C@@H](C)C(=O)OC[C@@H](OC)[C@H](C)CCCC(=O)OC[C@H]1C`, the composite z-score in [1] was 2.07; in assay [2], -1.64; in assay [3], -0.195; in [4], -1.64; in assay [5], 1.39; in assay [6] it was 0.343. The composite z-score in [8] is 1.37; in assay [9] it was -0.268; in assay [11], 0.122; in assay [16], 0.253; in assay [17], -0.101; in assay [18], 3.16. For the same compound, the composite z-score worked out at 2.84 in assay [19] and 1.71 in assay [20]. Also, the z-score was -0.393 in assay [7]; 1.13 (inactive) in assay [10]; -0.468 (inactive) in assay [12]; -0.499 (inactive) in assay [13]; -0.808 (inactive) in [14]; 0.0561 (inactive) in assay [15].
As to `CC(C)CON=C1C[C@@H](O)[C@@H](O)[C@@H]2[C@@H]3C(=O)N(C(C)(C)C)C(=O)[C@@H]3CC[C@H]12`, the composite z-score in assay [1] is 1.15; in assay [2], -0.264; in assay [3], -0.0405; in assay [4], 0.0972; in assay [5] it was -0.924; in assay [6], -0.546. For the same compound, the composite z-score was -0.52 in assay [8]; -0.0283 in assay [9]; -0.147 in [11]; -0.312 in assay [16]; -0.125 in assay [17]; 0.324 in assay [18]. Also, the composite z-score was 0.329 in assay [19] and -0.739 in [20]. Moreover, the z-score in assay [7] is -0.125; in [10], 0.473 (inactive); in [12], 0.419 (inactive); in assay [13] it was -0.208 (inactive); in assay [14], -0.116 (inactive); in [15] it was 0.366 (inactive).
`COc1cccc([C@H]2Oc3ccc(OC)cc3C(=NOC[C@@H](O)[C@H]3O[C@@H]4OC(C)(C)O[C@@H]4[C@H]3O)[C@@H]2O)c1`: the composite z-score in assay [1] was -1.33; in [2] it was 0.372; in assay [3], 0.263; in assay [4] it was 0.213; in assay [5] it was 0.418; in [6] it was 0.318. In addition, the composite z-score in assay [8] was 0.892; in [9], -0.0123; in assay [11], 0.205; in [16], -0.311; in assay [17] it was -0.105; in [18] it was 0.0929. Besides, the composite z-score amounted to 0.339 in [19] and 0.303 in assay [20]. The z-score in [7] is -0.315; in assay [10], -4.03 (inactive); in [12], -2.83 (inactive); in [13], 1.12 (inactive); in [14] it was 2.02 (inactive); in [15], 0.0487 (inactive).
As for `Cc1ccc(S(=O)(=O)N[C@H]2COC(=O)CC=C[C@@H](C)COC(=O)CC=C[C@@H]2C)cc1`, the composite z-score was -0.142 in [1]; -0.408 in [2]; 0.309 in assay [3]; -1.08 in [4]; 1.42 in assay [5]; 1.4 in assay [6]. Also, the composite z-score in assay [8] was 1.23; in assay [9], -0.678; in assay [11], -0.0032; in assay [16] it was 0.407; in assay [17], -0.0645; in assay [18], 0.346. For the same compound, the composite z-score in assay [19] is -0.534; in assay [20], 1.92. For the same compound, the z-score is 0.447 in assay [7]; -0.268 (inactive) in assay [10]; 0.319 (inactive) in assay [12]; -0.748 (inactive) in assay [13]; -0.0223 (inactive) in assay [14]; 0.113 (inactive) in assay [15].
Take `Cc1ccc(S(=O)(=O)NC(CCc2ccccc2)CC(=O)C(C)(C)C)cc1` (stereo not given): the composite z-score in assay [1] is 0.569; in assay [2], 0.7; in assay [3], 0.0786; in assay [4], 0.821; in [5], 0.615; in assay [6], 0.939. Also, the composite z-score is 0.625 in assay [8]; 0.693 in assay [9]; 0.375 in assay [11]; 0.191 in [16]; -0.0986 in [17]; 0.511 in assay [18]. Also, the composite z-score is 0.0204 in [19] and 0.71 in [20]. In addition, the z-score in [7] was -0.124; in assay [10], 0.74 (inactive); in assay [12], -0.482 (inactive); in assay [13], 1.1 (inactive); in assay [14], 0.2 (inactive); in assay [15], -0.37 (inactive).
